Assay results: PubChem BioAssay AID2314 (National Center for Advancing Translational Sciences (NCATS), 2010)
Values joined by “and” are separate entries in the source; they are usually repeats but may differ in a detail not shown here. Equal entries are not always repeated. In all, about 300,000 compounds went through this assay and about 37,000 (12%) were called active. The sample as a whole holds a higher share of actives than the screen did. Values without a mark were called inactive. Rule as the data show it: active = max response mostly above about 13% (no sharp cut-off); inactive = mostly below about 14%.

test: Cycloheximide Counterscreen for Small Molecule Inhibitors of Shiga Toxin; settings: cell reporter, cycloheximide protein synthesis inhibition counterscreen; stronger effect = higher value; also: read at 38.3 µM for the half of the compounds with a filed dose; 0% is about no effect

| Structure (SMILES) | max response |
| --- | --- |
| CC(C)(C)c1ccc(C(=O)NCCC(=O)NCc2ccco2)cc1 | 6.14% |
| CCC(C)c1ccc(NC(=S)NCc2ccccn2)cc1 (stereo unspecified) | 17.3% (active) |
| CCCc1cc(=O)oc2c(C)c(OC(C)C(=O)NCC(O)c3ccccc3)ccc12 (stereo unspecified) | -2.74% |
| Cc1noc(C)c1-c1ccc2ncnc(NCc3ccc(F)c(F)c3)c2c1 | -5.05% |
| O=C(Cn1cc(C(=O)c2cccs2)c2ccccc21)NCc1cccs1 | 39% (active) |
| COc1ccc(-c2cc(C(=O)NCc3ccco3)no2)cc1OC | 8.2% |
| Cc1ccc(OCC(=O)NCCCNC(=O)c2cccnc2)cc1C | -4.42% |
| COCCN1C(=O)C(=O)/C(=C(/O)c2ccc(S(=O)(=O)N3CCOCC3)cc2)C1c1ccc(OC)c(OC)c1 (stereo unspecified) | -0.449% |
| CC(=O)Nc1ccc(S(=O)(=O)Nc2nc(-c3ccc(C(C)(C)C)cc3)cs2)cc1 | -0.918% |
| Cc1noc(NS(=O)(=O)c2ccc(NC(=O)c3oc4ccc(F)cc4c3C)cc2)c1C | -2.38% |
| Cc1ccc(S(=O)(=O)N2CCN(C)CC2)cc1C(=O)NC1CCCCC1 | -0.406% |
| Cc1cc(C(=O)COC(=O)CNC(=O)c2ccc(F)cc2)c(C)n1Cc1ccco1 | 106% (active) |
| COc1cc(OC)cc(C(=O)Nc2ccc(S(=O)(=O)Nc3cc(C)on3)cc2)c1 | -4.87% |
| CC(C)c1nc2cc(C(=O)NC(C)c3cnn(C)c3)ccc2o1 (stereo unspecified) | 16.9% (active) |
| COc1ccc(C2(C)NC(=O)N(CC(=O)c3ccc4c(c3)OCO4)C2=O)cc1 (stereo unspecified) | 1.46% |
| COc1cccc(C(=O)Nc2ccc(NC(=O)c3ccco3)cn2)c1 | 55.5% (active) |
| O=C(c1cc2ccccc2o1)N1CCN(Cc2ccccc2)CC1 | 20.5% (active) |
| CCN(CC)S(=O)(=O)c1ccc2nc(COC(=O)c3n[nH]c4ccccc34)[nH]c2c1 | -0.99% |
| O=C(c1c(Cl)nc2sccn12)N1CCCc2ccccc21 | 11.5% |
| O=C(NCCCN1CCOCC1)c1ccc2c(c1)N(Cc1cccc(F)c1)C(=O)c1ccccc1S2 | -7.81% |
| COC(=O)/C(=C\Nc1ccccc1)NC(=O)c1ccc(Cl)cc1Cl | 16.3% |
| COc1ccccc1C(=O)Nn1c(-c2cccs2)nc2ccccc2c1=O | 2.63% |
| O=C(/C=C/Sc1ncn[nH]1)c1ccc(Cl)cc1 | 35.4% (active) |
| COCCNC(=O)/C(C#N)=C/c1cccc(OCc2ccccc2)c1 | 4.87% |

| Structure (SMILES) | max response |
| --- | --- |
| COc1cccc(CNC(=O)c2nnn(CC(=O)Nc3cc(C)ccc3C)c2N)c1 | 7.9% |
| COc1cc(/C=C/C(=O)O)cc(S(=O)(=O)Nc2ccccc2SC)c1OC | -2.09% |
| CC(C)n1c(=O)c(C=Nc2ccc(Br)cc2)c(O)n(Cc2ccco2)c1=O | -2.65% |
| COc1ccc(-c2noc(C(C)NS(=O)(=O)c3ccc(NC(C)=O)cc3)n2)cc1 (stereo unspecified) | -8.48% |
| O=C(Nc1ccc(F)cc1)c1cc2c(s1)CCCC2 | 34.8% (active) |
| O=C(COc1ccc(S(=O)(=O)N2CCOCC2)cc1Cl)N1CCOCC1 | -5.7% |
| Cc1cccc(C(=O)N2CCCN(C(=O)c3cccc(C)c3)CC2)c1 | -1.57% |
| C/[N+]([O-])=C\c1ccc([N+](=O)[O-])o1 | 8.46% |
| O=C(Cc1cccs1)N(CC1CCCO1)C1(C(=O)NC2CCCCC2)CCCCC1 (stereo unspecified) | -1.59% |
| CCOC(=O)C1=C(c2ccccc2)NC(=O)NC1c1cc(OCC)c(O)c([N+](=O)[O-])c1 (stereo unspecified) | -1.22% |
| Cc1cc(=O)n2nc(N3CCCC(C(=O)NCc4cccc(Cl)c4)C3)sc2n1 (stereo unspecified) | -3.8% |
| c1ccc(Cc2ccc(OCCn3ccnc3)cc2)cc1 | 12% |
| CCOc1cc(C)c(S(=O)(=O)NCc2ccccn2)cc1C | -2.56% |
| CCCCn1nc(C(=O)N2CCc3ccccc32)c2ccccc2c1=O | 1.07% |
| O=C(c1c(F)cccc1F)N1CCN(c2ncc(Br)cn2)CC1 | -1.54% |
| Cc1cc(C)c2c(=O)[nH]c(SCC(=O)Nc3ccc(Br)cc3)nc2n1 | -1.25% |
| CCN1CCN(CC(=O)Nc2sc3c(c2C#N)CCC3)CC1 | 1.34% |
| CC(C)c1nnc(NC(=O)C2CC(=O)N(CCc3ccc(F)cc3)C2)s1 (stereo unspecified) | -6.02% |
| COc1cccc(C(=O)NNC(=O)/C=C/c2ccccc2)c1 | 0.531% |
| CSCCC(NS(=O)(=O)c1ccc(C)cc1)C(=O)N1CCCC1 (stereo unspecified) | -0.967% |
| O=C1c2ccccc2C(=O)N1CCC(O)C[N+](=O)[O-] (stereo unspecified) | -2.75% |
| COc1cc(Cl)ccc1OCc1cc(C(=O)N(C)CCc2c(C)n[nH]c2C)no1 | 32.5% |
| Cc1cccc([C@@H]2[C@@H]3C(=O)N(Cc4ccccc4)C(=O)[C@@H]3[C@]3(C)C(=O)N(c4ccc(Br)cc4)C(=O)N23)c1 | 7.73% |
| COc1ccc(CNc2c(CO)cnc3c2cnn3C)cc1 | 8.91% |

| Structure (SMILES) | max response |
| --- | --- |
| Cc1oc2cc3oc(=O)ccc3cc2c1C | 25.5% (active) |
| O=C(NCCN1CCCC(O)C1)c1cc(COc2c(F)cccc2F)on1 (stereo unspecified) | 9.93% |
| C(=N\n1cnnc1)/c1cccnc1 | 0.339% |
| CC1C(=O)Nc2ccccc2N1C(=O)c1ccc(F)cc1F (stereo unspecified) | 1.08% |
| CC(C)(C)NC(=O)C(c1ccc(Cl)cc1)N(CCO)C(=O)c1snc(C(N)=O)c1N (stereo unspecified) | -3.49% |
| Oc1ccc(N=Cc2sc3ccccc3c2Cl)cc1 | 25.7% (active) |
| CCOC(=O)c1cc(C)sc1NC(=O)C1CCC1 | 6.29% |
| Cc1nnc(SCC(=O)Nc2cccc(N)c2)n1-c1ccccc1 | -3.71% |
| CCOC(=O)c1ccccc1NS(=O)(=O)c1c(C)nc2sccn2c1=O | -3.59% |
| COc1ccc(-c2cc(C(=O)NCCCn3ccnc3)no2)cc1 | 19.9% (active) |
| O=C(Nc1nnc(SCc2ccc(Cl)cc2Cl)s1)C1COc2ccccc2O1 (stereo unspecified) | -3.01% |
| COc1ccc(OC)c(NC(=O)C2CCCN2S(=O)(=O)c2cccc3nsnc23)c1 (stereo unspecified) | 12.5% |
| COc1ccc(C(=O)Nc2c(N)nc(SCC(=O)Nc3ccc(C(C)=O)cc3)[nH]c2=O)cc1 | 0.562% |
| Cc1ccc(OCCOc2cccc(/C=N/NC(N)=O)c2)cc1 | 15.2% (active) |
| Cc1ccc(C2Nc3cccc4cccc(c34)N2)cc1 | 2.47% |
| CCC(C(=O)Nc1ccc2c(c1)OCCO2)c1ccccc1 (stereo unspecified) | 19.2% (active) |
| O=[N+]([O-])c1cc(S(=O)(=O)Nc2cccc(Cl)c2)ccc1N=Nc1c(O)[nH]c2ccccc12 | -1.65% |
| CCc1nnc(NC(=O)c2nc3nccc(C)n3n2)s1 | -2.71% |
| Cc1ccccc1Nc1nc(-c2cccnc2)cs1 | 40.6% (active) |
| COc1ccc(C2=NN(C(=O)c3cccnc3)C(c3ccccc3)C2)cc1 (stereo unspecified) | -5.54% |
| COc1cccc(CNC(=O)CCC2CCCN(Cc3ccc(OC(F)F)cc3)C2)c1 (stereo unspecified) | -2.71% |
| FC(F)(F)c1nc2ccccc2nc1N/N=C/c1ccc(Cl)cc1 | -0.973% |
| CSc1ccccc1NC(=O)CN(C)CC(=O)Nc1ccc(Cl)cc1[N+](=O)[O-] | 7.28% |
| CCC/C=C(\CCC)C(NC(=O)Cc1ccccc1)c1ccc(C(=O)OC)cc1 (stereo unspecified) | -2.68% |

| Structure (SMILES) | max response |
| --- | --- |
| Cc1ccc(-n2ncc3c2CCCC3NC(=O)c2cnccn2)cc1C (stereo unspecified) | 9.44% |
| CCC(=O)Nc1nnc(S(=O)(=O)N2CCCc3ccccc32)s1 | 1.29% |
| CC(=O)NNC1=Nc2ccccc2N(C)C(C)C1 (stereo unspecified) | -2.23% |
| OC(c1nnc(-c2ccccc2)o1)c1cccs1 (stereo unspecified) | 76.9% (active) |
| Cc1csc(NC(=O)Nc2ccccc2[N+](=O)[O-])n1 | 40.4% (active) |
| CCOc1cc(CNn2c(C)nnc2SCC(=O)NC(C)(C)C)ccc1OCC(=O)NC(C)(C)C | -1.88% |
| CCN(CC)S(=O)(=O)c1ccc(Cl)c(C(=O)NC(C)C(c2cccs2)N2CCCC2)c1 (stereo unspecified) | 3.13% |
| COc1ccc(CC(=O)NCc2nnc(SCC(=O)Nc3ncc(C)s3)n2C)cc1 | 3.99% |
| COc1ccc(CNS(=O)(=O)c2ccc(-c3cnc(C4CC4)o3)cc2)cc1 | -0.963% |
| CC(=O)Nc1ccc(S(=O)(=O)Nc2cccc(NC(=O)C(C)(C)C)c2)cc1 | 4.2% |
| CC(C)c1ccc2oc(=O)cc(CN3CCN(Cc4ccccc4)CC3)c2c1 | -1.81% |
| C/C(=N\NC(=O)CNc1cccc2ccccc12)c1ccc(Br)s1 | -2.1% |
| Cc1ccc(-n2[nH]c(C)c(/C=N/NC(=O)c3cccc([N+](=O)[O-])c3)c2=O)cc1C | 34.1% (active) |
| O=C(CN1CCOCC1)Nc1c(Cl)cc(Cl)cc1Cl | -2.9% |
| COc1ccc(CN2CCCC(C(=O)N3CCCCC3)C2)cc1 (stereo unspecified) | -1.73% |
| Cc1cc(C(=O)COc2ccccc2[N+](=O)[O-])c(C)n1-c1cccc(S(=O)(=O)N2CCOCC2)c1 | 0.979% |
| Cc1nc2ccc(NC(=S)N3CCC(C)CC3)cc2nc1C | 29.7% (active) |
| COc1cc(-c2nn3c(-c4cccc(C)c4)nnc3s2)cc(OC)c1OC | -2.72% |
| Oc1c(Cl)cc(Cl)cc1/C=N/c1ncn[nH]1 | -3.31% |
| CSc1ncccc1C(=O)NCc1ccccc1Cl | 2.57% |
| CCN(CC)CCC(c1ccc2c(c1)OCO2)c1c(OC)cc(OC)c2c(-c3ccccc3)cc(=O)oc12 (stereo unspecified) | -5.1% and -16.4% |
| O=C(NC1CCCC1)C(=O)c1c[nH]c2ccccc12 | 49.1% (active) |
| O=C(CCNC(=O)C1CCN(S(=O)(=O)c2ccccc2)CC1)NC1CC1 | 11.4% |
| Cc1ccc(Cn2c(C)nc3c(c2=O)c2nc4ccccc4nc2n3Cc2ccco2)cc1 | 15.8% (active) |
